Assay results reported in PubChem BioAssay (Tox21).
Results filed as inconclusive are left out. The source made the active and inactive calls. Unless noted, calls come from the whole dose curve; as a rule, active = well fitted curve in the direction sought with a large enough effect in the repeat runs; inconclusive = weak or mixed curves; inactive = no such curve, though single readings can be large; an effect the other way counts as inactive or inconclusive.

Assays:
[1] = target: Thyrotropin receptor (Homo sapiens) (UniProt P16473); assay: qHTS assay to identify small molecule agonists of the thyroid stimulating hormone receptor (TSHR) signaling pathway (AID 1224843; calls by dose curve; note: % is set by controls: 0 for no effect and ±100 for the full control effect; nearly all actives have a fitted effect of over 45% in size)
Thyrotropin receptor (Homo sapiens), sequence (P16473 whole entry, looked up): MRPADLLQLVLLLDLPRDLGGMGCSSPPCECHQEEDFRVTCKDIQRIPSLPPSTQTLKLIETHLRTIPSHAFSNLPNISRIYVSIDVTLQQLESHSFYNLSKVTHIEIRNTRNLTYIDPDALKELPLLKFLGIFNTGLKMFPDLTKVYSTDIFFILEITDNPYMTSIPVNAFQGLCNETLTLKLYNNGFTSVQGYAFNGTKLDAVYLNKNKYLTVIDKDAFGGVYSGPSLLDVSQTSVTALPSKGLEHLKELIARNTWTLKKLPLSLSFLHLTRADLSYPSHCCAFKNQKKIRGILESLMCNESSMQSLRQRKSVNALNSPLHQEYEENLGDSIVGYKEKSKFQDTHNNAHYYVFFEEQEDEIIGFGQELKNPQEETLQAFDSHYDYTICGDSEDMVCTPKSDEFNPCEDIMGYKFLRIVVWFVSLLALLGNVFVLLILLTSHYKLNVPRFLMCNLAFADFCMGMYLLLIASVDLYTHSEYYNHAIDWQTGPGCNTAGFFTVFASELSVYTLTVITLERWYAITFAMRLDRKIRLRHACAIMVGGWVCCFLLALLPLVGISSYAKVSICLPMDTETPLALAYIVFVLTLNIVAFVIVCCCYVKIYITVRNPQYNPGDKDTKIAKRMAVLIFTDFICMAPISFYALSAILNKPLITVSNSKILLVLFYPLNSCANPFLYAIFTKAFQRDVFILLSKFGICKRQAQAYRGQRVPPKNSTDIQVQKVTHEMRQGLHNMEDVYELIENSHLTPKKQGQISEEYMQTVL
In short: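 Steps: seed 800 TSHR-HEK293 cells per well; add test compound and hold 30 min at ambient temperature; dispense cAMP-d2 then anti-cAMP cryptate; incubate 1 h at ambient; measure fluorescence intensity.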

[2] = qHTS assay to identify small molecule agonists of the hypoxia (HIF-1) signaling pathway - cell viability counter screen (AID 1224844; calls by dose curve; note: nearly all actives have a fitted effect of over 50% in size; note: potency is the fitted concentration of half-maximal effect)
In short: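 ME-180 HRE-bla cells, 2,000/well, 0.5% dialyzed FBS; 5 hr settle, 17 hr compound at 37C/5% CO2; CCF4-AM reporter read first, then CellTiter-Glo luminescence after 30 min RT.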

[3] = qHTS assay to identify small molecule agonists of H2AX (AID 1224845; active = well fitted activation curve with a large enough effect in the signal ratio in the repeat runs, not every such curve was filed as active; the % refers to the signal ratio; note: % is set by controls: 0 for no effect and ±100 for the full control effect)
In short: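 Wild-type CHO-K1 cells, plated overnight, exposed 3hr at 37C to 15 concentrations (0.76% DMSO final). Lysed, then HTRF anti-pH2AX (S139) cryptate and anti-H2AX-d2 antibodies, 24 hr room temperature; 665/620 nm emission read.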

[4] = qHTS assay to identify small molecule antagonists of the estrogen related receptor (ERR) signaling pathway from Tox21 library (AID 1224848); note: potency is the fitted concentration of half-maximal effect; nearly all actives have a fitted effect of over 50% in size
In short: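 Luminescent reporter read-out (ONE-Glo) from NTP's ERR cell line after 18 h treatment at 37 C with DMSO-dissolved Tox21 compounds; cells pre-plated 6 h beforehand at 2,000 per well.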

[5] = qHTS assay to identify small molecule agonists of the estrogen related receptor (ERR) signaling pathway from Tox21 library (AID 1224849; calls by dose curve; note: % is set by controls: 0 for no effect and ±100 for the full control effect; nearly all actives have a fitted effect of over 15% in size); conditions: ERR reporter cell line, ONE-Glo luciferase, 18 h; at 92.4 µM (top of the series) unless noted
In short: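 ERR cells, 6 h pre-incubation 37 C/5% CO2; cpd in DMSO pinned; 18 h 37 C; ONE-Glo added, 30 min RT; luminescence read. Agonist mode, qHTS.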

[6] = qHTS RealTime-Glo MT Cell Viability Assay in HepG2 cells - 24 hour (AID 1224867); note: % is set by controls: 0 for no effect and ±100 for the full control effect; nearly all actives have a fitted effect of over 50% in size
In short: (§1)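 Tox21 10K library screened in qHTS format on HepG2 cells carrying RealTime-Glo reagents. Compounds were added after a 5 h preincubation, and the luminescent signal from continuous culture was measured repeatedly during 40 h treatment.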

[7] = qHTS RealTime-Glo MT Cell Viability Assay in HEK293 cells - 32 hour (AID 1224868); note: nearly all actives have a fitted effect of over 50% in size; note: potency is the fitted concentration of half-maximal effect
In short: (§2)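 Luminescence generated by NanoLuc from substrate produced by living HEK293 cells served as the viability signal. Each value reflects the reading at its stated time point during continuous 40 h compound exposure at 37 C.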

[8] = A CellTox Green Cytotoxicity Assay to monitor cytotoxicity in HEK293 cells - 0 hour (AID 1224869)
In short: (§3)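 Nonlytic real-time cytotoxicity: HEK293 + CellTox Green reagent plated, 5 h preincubation, pintool compound addition (23 nL in DMSO), 37 C for 40 h, fluorescence measured at successive time points.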

[9] = A CellTox Green Cytotoxicity Assay to monitor cytotoxicity in HEK293 cells - 40 hour (AID 1224871); note: % is set by controls: 0 for no effect and ±100 for the full control effect; nearly all actives have a fitted effect of over 45% in size
In short: as §3

[10] = qHTS RealTime-Glo MT Cell Viability Assay in HEK293 cells - 16 hour (AID 1224872); note: nearly all actives have a fitted effect of over 50% in size; note: potency is the fitted concentration of half-maximal effect
In short: as §2

[11] = qHTS RealTime-Glo MT Cell Viability Assay in HepG2 cells - 8 hour (AID 1224873); note: % is set by controls: 0 for no effect and ±100 for the full control effect; nearly all actives have a fitted effect of over 55% in size
In short: (§4)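 HepG2 cells (600/well) mixed with RealTime-Glo MT reagent, settled 5 h at 37 C/5% CO2 before compound addition. Nonlytic NanoLuc luminescence from viable-cell prosubstrate reduction read repeatedly during 40 h treatment at 37 C.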

[12] = qHTS RealTime-Glo MT Cell Viability Assay in HEK293 cells - 40 hour (AID 1224874); conditions: RealTime-Glo luminescence; max response: stronger effect = lower value; note: nearly all actives have a fitted effect of over 50% in size; note: potency is the fitted concentration of half-maximal effect; for max response: % is set by controls: 0 for no effect and ±100 for the full control effect
In short: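 Cells were seeded together with NanoLuc luciferase and a prosubstrate that viable cells reduce to a luciferase substrate. After a 5 h incubation at 37 C/5% CO2, compounds were added and luminescence was measured repeatedly during 40 h of treatment.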

[13] = A CellTox Green Cytotoxicity Assay to monitor cytotoxicity in HEK293 cells - 24 hour (AID 1224875); note: % is set by controls: 0 for no effect and ±100 for the full control effect; nearly all actives have a fitted effect of over 45% in size
In short: as §3

[14] = A CellTox Green Cytotoxicity Assay to monitor cytotoxicity in HepG2 cells - 16 hour (AID 1224876); note: % is set by controls: 0 for no effect and ±100 for the full control effect; nearly all actives have a fitted effect of over 45% in size
In short: (§5)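 Read-out is fluorescence of a cyanine dye excluded from live cells that stains DNA of dead HepG2 cells, with signal proportional to cytotoxicity. Plates were read at 0, 8, 16, 24, 32 and 40 h after compound addition.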

[15] = qHTS RealTime-Glo MT Cell Viability Assay in HepG2 cells - 32 hour (AID 1224877); note: % is set by controls: 0 for no effect and ±100 for the full control effect; nearly all actives have a fitted effect of over 55% in size
In short: as §1

[16] = A CellTox Green Cytotoxicity Assay to monitor cytotoxicity in HepG2 cells - 24 hour (AID 1224878)
In short: as §5

[17] = qHTS assay to identify small molecule agonists of the hypoxia (HIF-1) signaling pathway (AID 1224846; active = well fitted activation curve with a large enough effect in the signal ratio in the repeat runs, not every such curve was filed as active; the % refers to the signal ratio; note: % is set by controls: 0 for no effect and ±100 for the full control effect)
In short: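 Cell line: CellSensor HRE-bla ME-180; 2,000 cells/well; 0.5% dialyzed FBS; 5 h preincubation; DMSO compound pin transfer; 17 h, 37C, 5% CO2; CCF4-AM added; bla FRET signal scored for activation.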

[18] = qHTS assay to identify small molecule agonists of H2AX - cell viability counter screen (AID 1224847; calls by dose curve; note: top concentration of the series differs between compounds; % is set by controls: 0 for no effect and ±100 for the full control effect; nearly all actives have a fitted effect of over 30% in size)
In short: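 Cytotoxicity counter screen in wild-type CHO-K1 cells: a 3 hr compound treatment at 37C across 15 concentrations, followed by CellTiter-Glo luminescence to gauge viable cells.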

[19] = A CellTox Green Cytotoxicity Assay to monitor cytotoxicity in HepG2 cells - 40 hour (AID 1224879); note: % is set by controls: 0 for no effect and ±100 for the full control effect; nearly all actives have a fitted effect of over 40% in size
In short: as §5

[20] = qHTS RealTime-Glo MT Cell Viability Assay in HepG2 cells - 40 hour (AID 1224870)
In short: as §4

COc1cc(N)c(Cl)cc1C(=O)NC1CCN(CCCOc2ccc(F)cc2)CC1OC (stereo not given)
inactive: Potency [1] | Potency [2] | Potency [3] | activity change, positive = activation [5] -39.2% [at 42.5 µM] | Potency [6] | Potency [8] | Potency [9] | Potency [11] | Potency [13] | Potency [14] | Potency [15] | Potency [16]
active: Potency [4] 11.9 µM | Potency [7] 3.01 µM | Potency [10] 2.39 µM | Potency [12] 3.01 µM

C[C@@H](O)[C@H]1C(=O)N2C(C(=O)O)=C([C@H]3CCCO3)S[C@H]12
inactive: Potency [1] | Potency [2] | Potency [3] | outcome [17] | Potency [18] | Potency [6] | Potency [7] | Potency [8] | Potency [9] | Potency [11] | max response [12] 5.96% | Potency [13] | Potency [14] | Potency [15] | Potency [16] | Potency [19]

CC1=Nc2ccc3ccccc3c2C1(C)C
inactive: Potency [1] | Potency [2] | Potency [3] | outcome [17] | activity change, positive = activation [5] -35.4% | Potency [6] | Potency [7] | Potency [8] | Potency [20] | Potency [9] | Potency [11] | max response [12] -26.2% | Potency [13] | Potency [15]

O=C(Nc1cccc2c(=O)cc(-c3nn[nH]n3)oc12)c1ccc(OCCCCc2ccccc2)cc1
active: Potency [2] 5.35 µM
inactive: Potency [1] | Potency [3] | Potency [18] | Potency [6] | Potency [7] | Potency [8] | Potency [20] | Potency [9] | Potency [10] | Potency [11] | max response [12] -0.852% | Potency [13] | Potency [15]
